According to the supplement of paper PMC8975748:
Counter-ions that a name gives are not always drawn.

What follows are compounds tested on Saccharomyces cerevisiae BY4741 SeMeCo community (assay: z-score of subpopulation abundance vs DMSO median, subpopulation auxotrophic for HL; higher = larger share of this subpopulation than in DMSO controls). Conditions: 10 µM; 24 h; SM minimal medium; subpopulation (auxotrophy): HL.
Experimental: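 Fluorescent four-plasmid SeMeCo (self-establishing metabolically cooperating S. cerevisiae BY4741 community; plasmids pH-mRuby2, pL-mWasabi, pU-eCFP, pM-TagRFP657) was grown 24 h in minimal SM medium with each Selleck FDA-approved drug at 10 µM in 384-well plates. Cells were fixed and imaged by high-content confocal microscopy. For each auxotrophic subpopulation (and the prototroph), a z-score gives the deviation from the DMSO vehicle-control population median.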

SMILES	z-score of subpopulation abundance
C#C[C@]1(O)CC[C@H]2[C@@H]3CCc4cc(O)ccc4[C@H]3CC[C@@]21C [Ethinyl Estradiol]	-0.69
COc1cc(/C=C/C(=O)N2CCN(CC(=O)N3CCCC3)CC2)cc(OC)c1OC [Cinepazide maleate]	-0.2
NC1CCN(c2nc3c(cc2F)c(=O)c(C(=O)O)cn3-c2ccc(F)cc2F)C1 (stereo not given) [Tosufloxacin p-Toluenesulfonate Hydrate]	-0.52
COC(=O)C1=C(C)NC(C)=C(C(=O)OCCN(C)Cc2ccccc2)C1c1cccc([N+](=O)[O-])c1 (stereo not given) [Nicardipine HCl]	-0.11
CCCCCCCCN=c1ccn(CCCCCCCCCCn2ccc(=NCCCCCCCC)cc2)cc1 [Octenidine Dihydrochloride]	20
CC(C)N1CCN(c2ccc(OCC3COC(Cn4cncn4)(c4ccc(Cl)cc4Cl)O3)cc2)CC1 (stereo not given) [Terconazole]	-0.76
C[C@]12CC[C@@H]3c4ccc(OS(=O)(=O)O)cc4CC[C@H]3[C@@H]1CCC2=O [Estropipate]	-0.81
CC/C(=C(/CC)c1ccc(O)cc1)c1ccc(O)cc1 [Diethylstilbestrol]	-0.25
CN(C)CCCC1(c2ccc(F)cc2)OCc2cc(C#N)ccc21 (stereo not given) [Citalopram HBr]	-0.06
CC[C@H]1OC(=O)C[C@@H](O)[C@H](C)[C@@H](O[C@@H]2O[C@H](C)[C@@H](O)[C@H](N(C)C)[C@H]2O)[C@@H](CCN2C[C@H](C)C[C@H](C)C2)C[C@@H](C)C(=O)/C=C/C(C)=C/[C@@H]1CO[C@@H]1O[C@H](C)[C@@H](O)[C@@H](OC)[C@H]1OC [Tilmicosin]	1.91
C[C@]12CCC(=O)C=C1[C@@H]1C[C@@H]1[C@H]1[C@@H]3[C@@H]4C[C@@H]4[C@@]4(CCC(=O)O4)[C@@]3(C)CC[C@@H]12 [Drospirenone]	0.14
C(=C\c1ccccc1)/CN1CCN(C(c2ccccc2)c2ccccc2)CC1 [Cinnarizine]	0.34
CN1CCCN=C1/C=C/c1cccc(O)c1 [Oxantel Pamoate]	-0.28
CC1(C)S[C@@H]2[C@H](NC(=O)Cc3ccccc3)C(=O)N2[C@H]1C(=O)O [Penicillin G Sodium]	-0.32
OC(CCCN1CCCCC1)(c1ccccc1)c1ccccc1 [Diphenidol HCl]	-0.42
NC(CO)(CO)CO [Trometamol]	0
C[C@@H](O)[C@H]1C(=O)N2C(C(=O)O)=C([C@H]3CCCO3)S[C@H]12 [Faropenem Sodium]	0
CCCOc1ccc2[nH]c(NC(=O)OC)nc2c1 [Oxibendazole]	0.7
CC(C(=O)O)c1ccc(C(=O)c2cccs2)cc1 (stereo not given) [Suprofen]	-0.36
COc1ccccc1OCC(O)CN1CCN(CC(=O)Nc2c(C)cccc2C)CC1 (stereo not given) [Ranolazine]	-0.42

SMILES	z-score of subpopulation abundance
CN1[C@@H](CC(=O)c2ccccc2)CCC[C@H]1C[C@H](O)c1ccccc1 [Lobeline hydrochloride]	-0.13
OC1(c2ccc(Cl)c(C(F)(F)F)c2)CCN(CCCC(c2ccc(F)cc2)c2ccc(F)cc2)CC1 [Penfluridol]	0.46
Fc1ccc([C@@H]2CCNC[C@H]2COc2ccc3c(c2)OCO3)cc1 [Paroxetine mesylate]	-0.67
O=C(O)CCNC(=O)c1ccccc1 [Betamipron]	-0.92
Cc1ncc([N+](=O)[O-])n1CCOC(=O)c1ccccc1 [Metronidazole Benzoate]	-0.69
Nc1ccc(S(=O)(=O)c2ccc(N)cc2)cc1 [Dapson]	0.32
CCCCOc1cc(C(=O)NCCN(CC)CC)c2ccccc2n1 [Dibucaine HCl]	-1.25
CC1=C(C(=O)O)N2C(=O)[C@@H](NC(=O)[C@H](N)C3=CCC=CC3)[C@H]2SC1 [Cefradine]	0.06
C[C@@H]1CN(c2c(F)c(N)c3c(=O)c(C(=O)O)cn(C4CC4)c3c2F)C[C@H](C)N1 [Sparfloxacin]	-0.29
CN1CCN(CCCN2c3ccccc3Sc3ccc(C(F)(F)F)cc32)CC1 [Trifluoperazine 2HCl]	-0.59
N[C@@H]1CCCCN(c2c(F)cc3c(=O)c(C(=O)O)cn(C4CC4)c3c2Cl)C1 [Besifloxacin HCl]	-0.33
C[C@]1(Cn2ccnn2)[C@H](C(=O)O)N2C(=O)C[C@H]2S1(=O)=O [Tazobactam]	-0.38
CN1CCN2c3ncccc3Cc3ccccc3C2C1 (stereo not given) [Mirtazapine]	-0.38
c1ccc(-c2ccc(C(c3ccccc3)n3ccnc3)cc2)cc1 (stereo not given) [Bifonazole]	1.27
CN(C)C[C@@H]1CCn2cc(c3ccccc32)C2=C(C(=O)NC2=O)c2cn(c3ccccc23)CCO1	1.61
CCCCC(F)(F)[C@@]1(O)CC[C@H]2[C@@H](CC(=O)[C@@H]2CCCCCCC(=O)O)O1 [Lubiprostone]	-0.29
COc1ccc(C2CNC(=O)C2)cc1OC1CCCC1 (stereo not given) [Rolipram]	-0.38
CCN(CC)CC#CCOC(=O)C(O)(c1ccccc1)C1CCCCC1 (stereo not given) [Oxybutynin]	-0.47
CC1=C(C(=O)O)N2C(=O)[C@@H](NC(=O)[C@H](N)C3=CCC=CC3)[C@H]2SC1 [Cephradine monohydrate]	-0.62
Cc1onc(-c2c(Cl)cccc2Cl)c1C(=O)N[C@@H]1C(=O)N2[C@@H]1SC(C)(C)[C@@H]2C(=O)O [Dicloxacillin Sodium]	-0.68
